Experimental data from publication PMC4336329 (PLoS ONE, 2015).
In all, about 310,000 compounds went through this assay and about 14,000 (4.5%) showed an effect of 50% or more. Effects have a minus sign here. What follows is part of a selection rich in strong results, with near analogues and random picks from the rest.

Biological target: human ether-à-go-go-related gene (hERG) potassium channel (human, UniProt Q12809)
Experiment: primary screen, population patch clamp on CHO cells stably expressing hERG; higher = less effect of the substance
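Also: peak tail current of the secondary pulse compared with the same well before compound.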

Chain of human ether-à-go-go-related gene (hERG) potassium channel (Q12809 whole entry, looked up): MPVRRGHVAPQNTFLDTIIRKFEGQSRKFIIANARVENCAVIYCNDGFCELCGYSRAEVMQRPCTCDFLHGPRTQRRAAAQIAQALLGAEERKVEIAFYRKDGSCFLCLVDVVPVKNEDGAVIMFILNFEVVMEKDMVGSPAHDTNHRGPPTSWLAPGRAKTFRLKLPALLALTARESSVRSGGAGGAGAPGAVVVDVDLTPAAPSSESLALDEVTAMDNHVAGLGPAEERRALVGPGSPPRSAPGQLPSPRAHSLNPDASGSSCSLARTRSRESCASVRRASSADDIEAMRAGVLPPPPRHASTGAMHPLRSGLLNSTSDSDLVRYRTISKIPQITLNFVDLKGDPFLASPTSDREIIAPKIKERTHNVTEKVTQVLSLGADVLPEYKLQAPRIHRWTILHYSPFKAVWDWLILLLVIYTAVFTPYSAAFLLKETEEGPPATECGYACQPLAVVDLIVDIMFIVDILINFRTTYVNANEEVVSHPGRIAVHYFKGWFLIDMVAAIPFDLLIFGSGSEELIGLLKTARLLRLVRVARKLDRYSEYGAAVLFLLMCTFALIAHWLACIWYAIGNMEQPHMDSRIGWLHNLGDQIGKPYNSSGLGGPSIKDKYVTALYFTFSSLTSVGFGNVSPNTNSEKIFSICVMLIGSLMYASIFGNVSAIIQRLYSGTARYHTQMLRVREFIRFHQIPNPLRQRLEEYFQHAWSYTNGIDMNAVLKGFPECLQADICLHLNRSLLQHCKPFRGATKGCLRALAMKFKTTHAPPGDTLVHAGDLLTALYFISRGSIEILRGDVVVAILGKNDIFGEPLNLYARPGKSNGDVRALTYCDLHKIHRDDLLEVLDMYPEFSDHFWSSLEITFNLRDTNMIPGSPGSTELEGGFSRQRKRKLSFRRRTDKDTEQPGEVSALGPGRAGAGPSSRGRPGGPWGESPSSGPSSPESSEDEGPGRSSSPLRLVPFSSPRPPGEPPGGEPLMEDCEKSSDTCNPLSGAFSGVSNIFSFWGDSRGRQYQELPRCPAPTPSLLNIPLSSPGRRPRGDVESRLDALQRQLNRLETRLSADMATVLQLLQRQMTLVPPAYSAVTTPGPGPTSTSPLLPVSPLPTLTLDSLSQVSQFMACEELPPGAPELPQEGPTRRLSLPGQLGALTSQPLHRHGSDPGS

Row | SMILES | hERG current change (%, negative = inhibition) at 10uM
1 | O=C(C1CC(=O)N(c2ccc(F)cc2)C1)N1CCC(c2nc3ccccc3[nH]2)CC1 (centres unmarked) | -63.8%
2 | Nc1c(Cl)c(Cl)nc(C(=O)OCC(=O)NCc2ccccc2)c1Cl | -18.2%
3 | COc1ccc(C)cc1S(=O)(=O)NCCN1CCOCC1 | 17.5%
4 | Cn1c(N)c(C(=O)COC(=O)/C=C/c2ccc(F)cc2)c(=O)n(C)c1=O | -51.8%
5 | O=C(NC1CCCN(Cc2ccc(Cl)cc2)C1)c1cnc2ccccn2c1=O (centres unmarked) | -21.8%
6 | COc1ccc(NC(=O)C/C(C)=N/NC(=O)C(=O)NC2CCCCC2)c(OC)c1 | -8.46%
7 | N#CCSc1nnc(COc2cccc3ccccc23)n1-c1cccc(Cl)c1 | 8.77%
8 | CCCCn1c(SCC(=O)NCc2ccco2)nc2c(sc3ccccc32)c1=O | -16.8%
9 | N#CC(C#N)=Cc1ccc(N2CCCC2)cc1 | 4.17%
10 | COc1ccc(C(=O)Nc2nc(CC(=O)NCCc3ccccc3OC)cs2)cc1 | -6.94%
11 | COc1cc(OC)c(OC)cc1CN1CCN(Cc2ccc(SC)cc2)CC1.O=C(O)C(=O)O | -61.5%
12 | COC(=O)C1=C(C)N(CCc2ccc(OC)c(OC)c2)C(=O)C1 | 18.5%
13 | Cc1cccc(N2CCN(C(=O)C3CC(=O)N(C4CCCC4)C3)CC2)c1C (centres unmarked) | -57.9%
14 | N#Cc1nc(-c2ccc(OCc3ccccc3)cc2)oc1NCc1ccco1 | 7.75%
15 | CC1CCCC(C)N1CCCNC(=O)c1csc2c1CCCCC2 (centres unmarked) | -49.3%
16 | CC(C)c1ccc(NNC(=O)C2CCC2)cc1 | 3.84%

Row | SMILES | hERG current change (%, negative = inhibition) at 10uM
17 | COc1ccc(CNC(=O)c2ccc(CS(=O)Cc3ccc(Cl)cc3)o2)cc1 (centres unmarked) | -84.6%
18 | CC(C)[C@H](NC(=O)c1ccccc1)C(=O)Nc1cccc(S(=O)(=O)N2CCOCC2)c1 | -2.22%
19 | Cc1ccc(C)c(N2CCN(C(=O)Cn3c(=O)[nH]c4ccsc4c3=O)CC2)c1 | -4.12%
20 | Cc1ccc(SCCC(=O)NCc2ccncc2)cc1 | -61.9%
21 | CCn1c(Cc2ccccc2)nnc1SCC(=O)c1cccc([N+](=O)[O-])c1 | -24%
22 | CC1=CC(C)(C)N(C(=O)c2ccccc2)c2ccccc21 | -8.02%
23 | COc1ccccc1N1CCN(C(=O)c2ccc(-c3ccc(Cl)cc3)o2)CC1 | -7.22%
24 | CSc1ncc(CN2CCCC(C(=O)c3ccccc3SC)C2)cn1 (centres unmarked) | -65.1%
25 | Cc1ccccc1-c1nc2cc(NC(=O)C3CC3)ccc2o1 | 7.97%
26 | COc1cc(C(=O)NCC(=O)OCC(=O)N2CCc3ccccc32)cc(OC)c1OC | 3.43%
27 | CCN(CC)C(=O)c1n[nH]c(=O)c2ccccc12 | 4%
28 | O=C(CCCCl)NC1=NN(c2ccccc2)C(=O)C1 | -4.99%
29 | COc1cccc(/C=N/NC(=O)c2nnn(-c3nonc3N)c2C(C)C)c1 | 11.4%
30 | COc1ccc(S(=O)(=O)N2CC(O)CC2C(=O)Nc2cccnc2)cc1 (centres unmarked) | 11.1%
31 | O=C(CN1CCN(C(C(=O)Nc2ccc(F)cc2)c2ccccc2)CC1)NC1CC1 (centres unmarked) | -27.8%
32 | CCn1c(COc2ccc(=O)n(-c3ccccc3)n2)nnc1SCc1ccccc1 | -48.2%
